# Bioassay records as filed in PubChem BioAssay.
# EPAC1 agonist: agonists of human EPAC1 | O95398 | EPAC1 agonist qHTS, biochemical assay; response scale: 100% = response to 6.5 mM cAMP | Potency, µM (highest dose often 154 µM), for inactives: at the top dose activation, actives largely listed as activators | 360,000 tested, 0.073% active | AID 720707; also: nearly all actives have a fitted effect of over 60% in size
# Target sequence (O95398 whole entry, looked up): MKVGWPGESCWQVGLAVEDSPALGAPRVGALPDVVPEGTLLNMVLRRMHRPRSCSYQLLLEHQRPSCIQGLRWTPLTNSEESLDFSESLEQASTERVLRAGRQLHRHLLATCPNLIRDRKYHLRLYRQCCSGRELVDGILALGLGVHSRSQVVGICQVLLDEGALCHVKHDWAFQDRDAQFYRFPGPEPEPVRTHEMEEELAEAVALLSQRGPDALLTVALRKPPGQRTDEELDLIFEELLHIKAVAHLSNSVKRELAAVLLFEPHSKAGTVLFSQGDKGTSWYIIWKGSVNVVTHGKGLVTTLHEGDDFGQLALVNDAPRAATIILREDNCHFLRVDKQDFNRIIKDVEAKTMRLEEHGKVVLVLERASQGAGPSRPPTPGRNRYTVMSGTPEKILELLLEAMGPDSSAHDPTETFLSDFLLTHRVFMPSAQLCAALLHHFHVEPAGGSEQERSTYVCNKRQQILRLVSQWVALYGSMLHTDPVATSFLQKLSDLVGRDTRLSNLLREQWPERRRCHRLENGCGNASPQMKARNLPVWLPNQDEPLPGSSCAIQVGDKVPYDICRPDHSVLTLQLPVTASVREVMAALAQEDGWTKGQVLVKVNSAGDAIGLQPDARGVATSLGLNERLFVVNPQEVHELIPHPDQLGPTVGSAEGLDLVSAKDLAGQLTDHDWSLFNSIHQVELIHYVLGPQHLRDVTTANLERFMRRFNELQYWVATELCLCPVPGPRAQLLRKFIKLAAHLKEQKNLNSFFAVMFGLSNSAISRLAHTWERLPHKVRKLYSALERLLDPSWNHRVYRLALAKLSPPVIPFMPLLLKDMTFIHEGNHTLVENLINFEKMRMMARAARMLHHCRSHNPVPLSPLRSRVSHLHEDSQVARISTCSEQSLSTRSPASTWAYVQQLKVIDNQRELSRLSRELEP
#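 Compounds were pinned as a concentration titration into mixtures of EPAC1 (100 nM), BODIPY-GDP-loaded Rap1B (250 nM) and GDP (50 uM). After 5 min at room temperature, fluorescence was followed for 30 min; activity was scaled to 6.5 mM cAMP.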
# EPAC2 ag: activates human EPAC2 exchange factor; Q8WZA2; EPAC2 activation, biochemical qHTS; response scale: 100% = 6.5 mM cAMP response; Potency, µM (titrated, usually from 154 µM), inactives show at the highest dose activation, usual class: activators; 360,000 tested, 0.079% active; also: nearly all actives have a fitted effect of over 50% in size
#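 Compounds were added across a concentration range to EPAC2 (100 nM), RAP1B-BODIPY-GDP (250 nM) and GDP (50 uM). After 5 min at room temperature, fluorescence was recorded at 5-min intervals for 30 min.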
# EPAC1 antag: blocks human EPAC1 exchange factor | EPAC1 GEF assay, Rap1b-BODIPY-GDP exchange fluorescence | Potency, µM (highest dose often 115 µM), inactives show at the top dose activity change, negative = inhibition, actives largely listed as inhibitors | O95398 | AID 720709 | 360,000 tested, 0.14% active;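 also: plate controls were vehicle for no effect and positive control for full effect; nearly all actives have a fitted effect of over 50% in size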
# EPAC2 antagonist: antagonists of human EPAC2; EPAC2 GEF exchange of Rap1B-BODIPY-GDP, fluorescence; AID 720708; Potency, µM (doses to about 114 µM), for the others: top-dose activity, negative = inhibition, usual class: inhibitors; Q8WZA2; 360,000 tested, 0.18% active; also: % is scaled to controls: 0 for no effect and ±100 for the full control effect; nearly all actives have a fitted effect of over 45% in size
# USP1-UAF1 inh: inhibitors of human USP1/UAF1 deubiquitinase; AID 743255; 390,000 tested, 0.23% active; Potency, µM (titrated, usually from 57.1 µM), for the others: at the highest dose activity change, negative = inhibition, hits mostly inhibitors; O94782; recombinant USP1/UAF1, Ub-Rhodamine cleavage fluorescence; also: % is scaled to controls: 0 for no effect and ±100 for the full control effect; nearly all actives have a fitted effect of over 60% in size
#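 USP1/UAF1 complex at 1 nM was preincubated with compound for 15 min at room temperature, then Ub-Rho substrate (150nM final) was added. Fluorescence (480/540 nm) was read kinetically, 6 reads every 60 seconds.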
# * hit, by the source's call; i = inactive; ? = inconclusive; . = no result given. The list is not random: actives were taken first. Their share in the collection is about 0.45%. Calls follow the shape of the dose curve; as a rule, active = well fitted curve in the direction sought with a large enough effect; inconclusive = small, poorly fitted or top-dose-only effect, or another doubt; inactive = no such curve, though single readings can be large; an effect the other way counts as inactive or inconclusive. Potency is read from the fitted curve at half-maximal effect.
SMILES,EPAC1 agonist,EPAC2 ag,EPAC1 antag,EPAC2 antagonist,USP1-UAF1 inh
O=S(=O)(c1ccc(Cl)cc1)N1CCC(n2cnc3cc(C(F)(F)F)ccc32)CC1,4%,-3%,?,-18%,-13%
CCCOP(=O)(c1ccc(N(C)C)cc1)C(O)c1ccc(Cl)cc1Cl (configuration not stated),2%,10%,-24%,?,-11%
O=C(O)CC1OCC=C2CN3CCC45C6=CC(=O)C(=O)C([N+](=O)[O-])=C6NC4C1C2CC35 (configuration not stated),11%,?,?,?,5µM*
C[C@H]1COC2=C1C(=O)C(=O)c1c2ccc2c1CCCC2(C)C,-43%,1%,45µM*,7%,32µM*
COc1ccc(CN2C(=O)NC(=O)/C(=C\c3ccco3)C2=O)cc1,-6%,4%,50µM*,2%,?
O=C1NC(=S)N(c2ccc(F)cc2)C(=O)/C1=C\c1ccoc1,4%,-1%,?,-30%,28µM*
Cn1c(O)c(/C=N/NC(=O)c2ccncc2)c(=O)n(C)c1=S,15%,9%,0%,5%,-14%
Cc1cc(C)cc(N2C(=O)NC(=O)/C(=C\c3cccn3-c3ccccc3)C2=O)c1,-1%,17%,-26%,-5%,-4%
O=C1NC(=O)N(Cc2ccco2)C(=O)/C1=C\c1cccn1CCOc1ccc(Cl)cc1,-12%,5%,50µM*,-8%,-12%
COC(=O)c1cn(Cc2ccc(F)cc2)c2ccccc12,4%,1%,-2%,?,-19%
O=c1c2ccccc2nc(/C=C/c2ccccc2O)n1-c1ccc(Br)cc1,.,.,.,.,27%
O=Nc1c(-c2ccccc2)n(O)[n+]([O-])c1-c1ccccc1,3%,5%,5%,-5%,?
O=C(O)Cn1cc(/C=C2\C(=O)NC(=O)N(c3ccc(Cl)cc3)C2=O)c2ccccc21,5%,4%,-24%,-24%,-21%
CCOC(=O)[C@]1(C#N)[C@@H]2C=CC(C(N)=O)=CN2[C@@H](C(N)=O)[C@@H]1c1ccc(F)cc1,0%,4%,-15%,4%,?
O=c1nc(/C=C/c2ccc(Cl)cc2Cl)cc(C(F)(F)F)[nH]1,-20%,-2%,?,56µM*,?
CC(C)CC[C@@H](O)[C@](C)(O)C1CC[C@@]2(O)C3=CC(=O)[C@@H]4C[C@@H](O)[C@@H](O)C[C@]4(C)C3CC[C@]12C (some centres not stated),-23%,4%,5%,40%,-13%
CCCCCCC1CC(C)(C(=O)CNc2nncs2)OC1=O (configuration not stated),5%,-3%,-6%,?,-10%
O=C1C=CC(=O)C2C1C1(Cl)C(Cl)=C(Cl)C2(Cl)C1(Cl)Cl (configuration not stated),-1%,9%,-12%,56µM*,-23%
O=c1oc2ccccc2c(O)c1C(c1ccc([N+](=O)[O-])cc1)c1c(O)c2ccccc2oc1=O,-15%,-14%,50µM*,50µM*,?
N#CC(C#N)=Cc1ccc(N2CCOCC2)cc1,-1%,-12%,-6%,6%,8%
CCn1c(O)c(C=Nc2ccc(N3CCOCC3)cc2)c(=O)n(CC)c1=S,7%,100µM*,1%,112%,18µM*
COc1ccc(CN2C(=O)NC(=O)/C(=C/c3ccc([N+](=O)[O-])s3)C2=O)cc1,-7%,-10%,40µM*,3%,35µM*
COc1cc(/C=C2\C(=O)NC(=O)N(c3ccccc3)C2=O)c([N+](=O)[O-])cc1OC,6%,7%,-8%,-2%,-21%
CCN1C(=O)NC(=O)/C(=C/c2cc(C)n(-c3sc(C)c(C)c3C#N)c2C)C1=O,5%,11%,-14%,9%,-12%
C=C(C)Cn1c(-c2cccc([N+](=O)[O-])c2)n[nH]c1=S,10%,-4%,-13%,3%,?
SMILES,EPAC1 agonist,EPAC2 ag,EPAC1 antag,EPAC2 antagonist,USP1-UAF1 inh
CC(C)C[C@H]1C(=O)N2CCC[C@H]2[C@]2(O)O[C@](NC(=O)[C@@H]3C=C4c5cccc6[nH]cc(c56)C[C@H]4N(C)C3)(C(C)C)C(=O)N12,-21%,7%,16%,5%,18µM*
Cn1cc(/C=C2\C(=O)NC(=O)N(c3ccccc3)C2=O)c2ccccc21,-1%,100µM*,-9%,44%,?
CCn1nc(-c2cccs2)nc2c(=O)n(C)c(=O)nc1-2,-6%,28%,?,?,0.22µM*
ClCCN(CCCl)c1ccc(C=Cc2ccncn2)cc1,18%,16%,0%,-14%,25µM*
CCN(CC)c1ccc(N=Cc2c(O)n(-c3ccccc3C)c(=O)[nH]c2=O)cc1,100µM*,89µM*,-1%,9%,?
CCN(CC)c1ccc(N=Cc2c(O)n(-c3ccccc3)c(=O)[nH]c2=O)cc1,-18%,-10%,-9%,40%,?
CCOC(=O)c1c(NS(=O)(=O)c2ccccc2)n(CCCOC)c2nc3ccccc3nc12,7%,23%,7.9µM*,?,1.8µM*
CCCCCn1c(NC(=O)c2ccco2)c(C(=O)OCC)c2nc3ccccc3nc21,-15%,6%,50µM*,40µM*,7.1µM*
CC(C)c1ccc(C(c2c(O)c3ccccc3oc2=O)c2c(O)c3ccccc3oc2=O)cc1,-7%,1%,?,45µM*,28µM*
CN1C(=O)/C(=C/c2cccn2-c2ccc3ccccc3c2)C(=O)NC1=S,-16%,-4%,32µM*,1%,-18%
CCOP(=O)(OCC)C(Cc1ccc(OC)c(OC)c1)N=C(c1ccccc1)c1ccccc1 (configuration not stated),-20%,-1%,-19%,?,.
CCn1c(O)c(/C=N/NC(=O)c2ccncc2)c(=O)n(CC)c1=S,56µM*,?,69%,8%,?
O=C(c1cc(-c2cccc(Cl)c2)on1)N1CCOCC1,7%,3%,0%,-11%,?
CC1=NCCc2c1[nH]c1cc(O)ccc21,112µM*,100µM*,71%,i,25µM*
Cc1ccccc1N(CC(=O)NC1CCCC1)C(=O)c1csnn1,-4%,4%,?,1%,-10%
COc1ccc(N2C(=O)/C(=C/C=C/c3ccccc3[N+](=O)[O-])C(=O)NC2=S)cc1,-4%,-4%,45µM*,-8%,?
CN1C[C@H](C(=O)NC2(C)OC3(O)[C@@H]4CCCN4C(=O)[C@H](Cc4ccccc4)N3C2=O)CC2c3cccc4[nH]cc(c34)C[C@H]21 (some centres not stated),-3%,8%,-6%,-9%,-15%
Cn1cccc1/C=C1\C(=O)NC(=O)N(Cc2ccccc2Cl)C1=O,-7%,5%,79µM*,-4%,-10%
